# Measurements: the antibiotic and cytotoxicity screens of Wong et al. (2023)
# Hit rate of the full screen: of about 39,000 compounds, about 3,300 (8.5%) were called active. Many of the other results were omitted from the sample, so actives are more common in it than they were.
# Test system: HepG2
# Assay: cytotoxicity call (relative viability < 0.9)
# Settings: 10 µM
row,Structure (SMILES),cytotoxicity call
1,O=C(/C=C/c1ccccc1)C1CC1,inactive
2,Cn1cnc(CN)c1,inactive
3,Cc1ccc(OC(=O)n2c3ccccc3c3ccccc32)cc1,inactive
4,CC(=O)Oc1cc(OC(C)=O)c2c(c1)O[C@H](c1ccc(OC(C)=O)c(OC(C)=O)c1)[C@H](OC(C)=O)C2,inactive
5,C[C@H]1CN([C@@H](C)CO)C(=O)Cc2cc(NC(=O)Nc3ccc(C(F)(F)F)cc3)ccc2O[C@@H]1CN(C)C(=O)Nc1ccc(C(F)(F)F)cc1,inactive
6,C[C@H]1CN([C@@H](C)CO)C(=O)c2cccc(NS(=O)(=O)c3cn(C)cn3)c2O[C@@H]1CN(C)Cc1ccc(C(=O)O)cc1,inactive
7,COC1CC(OC2C(C)OC(OC3C(C)=CCC4CC(CC5(C=CC(C)C(C6CCCCC6)O5)O4)OC(=O)C4C=C(C)C(O)C5OCC(=CC=CC3C)C45O)CC2OC)OC(C)C1O (configuration not stated),inactive
8,COC(=O)C[C@](O)(CCCC(C)(C)O)C(=O)O[C@@H]1C(OC)=C[C@]23CCCN2CCc2cc4c(cc2[C@H]13)OCO4,active
9,O=C(C[C@@H]1CC[C@@H]2[C@H](COC[C@@H](O)CN2C(=O)Nc2ccc(Cl)c(Cl)c2)O1)NCc1ccncc1,active
10,C[C@H]1CC/C=C\[C@H]2O[C@@]34C=CCN(CCN5CCOCC5)C(=O)[C@H]3N(CCO)C(=O)[C@@H]4[C@@H]2C(=O)O1,inactive
11,CC(C)NC(=O)Nc1ccc2c(c1)C(=O)N([C@H](C)CO)C[C@@H](C)[C@H](CN(C)CC1CCCCC1)OCCCC[C@H](C)O2,inactive
12,C[C@@H]1CN([C@H](C)CO)C(=O)c2cc(NC(=O)Nc3ccc(C(F)(F)F)cc3)ccc2O[C@@H](C)CCCCO[C@H]1CN(C)Cc1ccc(C(F)(F)F)cc1,active
13,C[C@H](CO)N1C[C@H](C)[C@H](CN(C)Cc2ccc(C(F)(F)F)cc2)OCCCC[C@H](C)Oc2ccc(NC(=O)Nc3ccc4c(c3)OCO4)cc2C1=O,inactive
14,C[C@H]1CN([C@@H](C)CO)C(=O)c2cc(NC(=O)Nc3ccccc3)ccc2O[C@H]1CN(C)Cc1ccc(C(=O)Nc2ccccc2N)cc1,inactive
15,C[C@H]1CN([C@@H](C)CO)C(=O)Cc2cc(NC(=O)Nc3ccc4c(c3)OCO4)ccc2O[C@H]1CN(C)C(=O)Nc1ccc(C(F)(F)F)cc1,active
16,C[C@@H]1CN([C@H](C)CO)C(=O)c2cc(NS(=O)(=O)c3ccc(Cl)cc3)ccc2O[C@@H](C)CCCCO[C@H]1CN(C)C(=O)Nc1ccc2c(c1)OCO2,inactive
17,COc1ccc(S(=O)(=O)N(C)C[C@@H]2OCCCC[C@@H](C)Oc3ccc(NS(=O)(=O)c4cn(C)cn4)cc3C(=O)N([C@H](C)CO)C[C@H]2C)cc1,inactive
18,Cc1ccc(S(=O)(=O)N[C@H](C(=O)NCCn2cc(CCC(=O)NO)nn2)C(C)C)cc1,inactive
19,C[C@@H]1CN([C@@H](C)CO)C(=O)c2cc(NC(=O)Nc3cccc4ccccc34)ccc2O[C@H]1CN(C)C(=O)NC1CCCCC1,inactive
20,Cc1ccc(S(=O)(=O)Nc2ccc3c(c2)C(=O)N([C@@H](C)CO)C[C@H](C)[C@H](CN(C)C(=O)Cc2ccccc2)OCCCC[C@@H](C)O3)cc1,inactive
21,Cc1cccnc1[C@@H](NC(=O)C1CCN(Cc2ccc(Cl)c(Cl)c2)CC1)c1ccc(Cl)cc1,active
22,CO[C@H]1CN(C)C(=O)c2cc(NC(=O)c3ccc(F)cc3)ccc2OC[C@@H](C)N(C(=O)CN(C)C)C[C@H]1C,inactive
23,NCc1ccc(-c2ccc(Br)cc2)cc1,inactive
24,CC(C)(O)CC(=O)NCCn1ccc2ncnc(Nc3ccc(Oc4cccc(C(F)(F)F)c4)c(Cl)c3)c21,inactive
25,C[C@@H]1CN([C@@H](C)CO)C(=O)Cc2cc(NS(=O)(=O)c3cn(C)cn3)ccc2O[C@H]1CN(C)Cc1ccc2c(c1)OCO2,inactive
26,COCC(=O)N1C[C@H](C)[C@H](OC)CN(C)C(=O)c2cc(NC(=O)c3ccc(F)cc3)ccc2OC[C@@H]1C,inactive

row,Structure (SMILES),cytotoxicity call
1,CCS(=O)(=O)N1C[C@]2(CCN(CC2)C(=O)c2cccnc2)c2c(n(c3cc(ccc23)OC)C)[C@H]1CO,inactive
2,O=C(N[C@@H](c1ccccc1)c1ccc2ccccc2n1)C1CCN(Cc2ccc(Cl)c(Cl)c2)CC1,inactive
3,CC(O)C(N)C(=O)O (configuration not stated),inactive
4,C[C@H]1CCCCO[C@H](CN(C)Cc2ccc(C(F)(F)F)cc2)[C@@H](C)CN([C@@H](C)CO)C(=O)c2cc(NC(=O)CCCN(C)C)ccc2O1,active
5,COc1ccc(NC(=O)Nc2ccc3c(c2)C(=O)N([C@@H](C)CO)C[C@H](C)[C@H](CN(C)Cc2ccc4c(c2)OCO4)OCCCC[C@H](C)O3)cc1,inactive
6,O=C(C[C@@H]1C[C@@H]2c3cc(NC(=O)NC4CCCC4)ccc3O[C@@H]2[C@@H](CO)O1)NCCN1CCCCC1,inactive
7,C[C@@H]1CCCCO[C@@H](CN(C)C(=O)Nc2cccc3ccccc23)[C@@H](C)CN([C@@H](C)CO)C(=O)c2cc(NC(=O)Nc3ccc(C(F)(F)F)cc3)ccc2O1,inactive
8,C[C@H]1CN([C@@H](C)CO)C(=O)Cc2cc(NC(=O)c3ccncc3)ccc2O[C@H]1CN(C)Cc1ccc(-c2ccccc2)cc1,active
9,CN1[C@@H]2Cn3c(ccc(-c4ccccc4)c3=O)[C@H]1[C@@H](C(=O)NCCCN1CCOCC1)[C@@H]2CO,inactive
10,C[C@@H]1CN([C@H](C)CO)C(=O)c2cc(NC(=O)CCCN(C)C)ccc2O[C@@H](C)CCCCO[C@H]1CN(C)CC1CCCCC1,inactive
11,CC1NC(=O)C2CCCN2C(=O)C(CC(N)=O)NC(=O)C2CSSCC(N)C(=O)NC3CSSCC(NC1=O)C(=O)NC(C(C)O)C(=O)NCC(=O)NC(C(=O)NC(Cc1ccc(O)cc1)C(=O)O)CSSCC(NC(=O)C(Cc1ccc(O)cc1)NC(=O)C(CCC(=O)O)NC3=O)C(=O)N2 (configuration not stated),inactive
12,C[C@@H]1CCCCO[C@@H](CN(C)S(=O)(=O)c2ccc(Cl)cc2)[C@@H](C)CN([C@@H](C)CO)C(=O)c2cc(NC(=O)CCC(F)(F)F)ccc2O1,inactive
13,C[C@@H]1CN([C@H](C)CO)C(=O)c2cc(NC(=O)Nc3ccc(F)cc3)ccc2O[C@@H](C)CCCCO[C@@H]1CN(C)CC1CCCCC1,active
14,C[C@H]1CN([C@@H](C)CO)C(=O)Cc2cc(NS(=O)(=O)c3cccs3)ccc2O[C@H]1CN(C)Cc1ccc(Cl)c(Cl)c1,active
15,CCCN(C)C[C@@H]1OCCCC[C@H](C)Oc2ccc(NC(=O)Nc3ccc(C(F)(F)F)cc3)cc2C(=O)N([C@@H](C)CO)C[C@@H]1C,inactive
16,C[C@H](CO)N1C[C@H](C)[C@@H](CN(C)S(=O)(=O)c2ccc(F)cc2)Oc2cc(C#Cc3ccc(F)cc3)ccc2S1(=O)=O,inactive
17,CC(C)Oc1ccc(Cl)cc1CN,inactive
18,C[C@@H]1CN([C@H](C)CO)C(=O)c2cccc(NC(=O)Nc3ccc4c(c3)OCO4)c2O[C@@H]1CN(C)Cc1ccc(Oc2ccccc2)cc1,inactive
19,C[C@H]1CN([C@@H](C)CO)C(=O)Cc2cc(NS(=O)(=O)c3ccc(Cl)cc3)ccc2O[C@@H]1CN(C)Cc1ccc(C(F)(F)F)cc1,active
20,C[C@H]1CN([C@@H](C)CO)C(=O)Cc2cc(NC(=O)CCCCCC(=O)Nc3ccccc3N)ccc2O[C@@H]1CN(C)Cc1ccc(C(F)(F)F)cc1,inactive
21,CCC(=O)OC1(C(=O)SCF)C(C)CC2C3CC(F)C4=CC(=O)C=CC4(C)C3(F)C(O)CC21C (configuration not stated),inactive
22,Cc1noc(C)c1S(=O)(=O)N(C)C[C@@H]1Oc2ccc(NC(=O)Nc3ccccc3)cc2CC(=O)N([C@@H](C)CO)C[C@H]1C,inactive
23,CO[C@H]1CN(C)C(=O)c2cc(NC(=O)Nc3ccccc3)ccc2OC[C@H](C)N(C(=O)CN(C)C)C[C@H]1C,inactive
24,C[C@H]1CN([C@@H](C)CO)C(=O)c2cccc(NC(=O)C3CCOCC3)c2O[C@@H]1CN(C)S(=O)(=O)c1ccc(F)cc1,inactive
25,C[C@@H]1CN([C@H](C)CO)C(=O)c2cc(NC(=O)NC3CCCCC3)ccc2O[C@@H](C)CCCCO[C@@H]1CN(C)Cc1ccc(C(F)(F)F)cc1,inactive
26,O=C(c1ccccc1F)N1c2ccccc2Sc2ccccc21,inactive

row,Structure (SMILES),cytotoxicity call
1,C[C@H](CO)N1C[C@H](C)[C@H](CN(C)Cc2ccc(-c3ccccc3)cc2)Oc2ccc(NC(=O)Nc3ccc(F)cc3)cc2C1=O,inactive
2,COc1c(O)cc2c(c1O)[C@@H]1O[C@H](CO)[C@@H](O)[C@H](O)[C@H]1OC2=O,inactive
3,CC(C)C(=O)Nc1cccc(Cl)c1,inactive
4,C[C@@H]1CCCCO[C@@H](CN(C)Cc2ccccc2)[C@H](C)CN([C@H](C)CO)C(=O)c2cc(NC(=O)Nc3ccccc3)ccc2O1,active
5,CCCN(C)C[C@@H]1OCCCC[C@H](C)Oc2ccc(NC(=O)Nc3ccc(C(F)(F)F)cc3)cc2C(=O)N([C@H](C)CO)C[C@@H]1C,active
6,CC(CO)(CO)NS(=O)(=O)c1ccccc1,inactive
7,COCC#Cc1ccc2c(c1)O[C@@H](CN(C)C(=O)Nc1ccccc1F)[C@@H](C)CN([C@@H](C)CO)S2(=O)=O,inactive
8,C[C@H]1CC=CC[C@@H](c2ccc3c(c2)OCO3)NC(=O)[C@H](Cc2ccccc2)N(C)C(=O)c2ccccc2O1,inactive
9,C[C@H](CO)N1C[C@H](C)[C@@H](CN(C)Cc2ccccc2)OCCCC[C@H](C)Oc2ccc(NC(=O)Nc3ccccc3)cc2C1=O,inactive
10,C[C@@H]1CCCCO[C@H](CN(C)C(=O)Nc2cccc3ccccc23)[C@H](C)CN([C@H](C)CO)C(=O)c2cc(NS(=O)(=O)c3ccc(F)cc3)ccc2O1,active
11,COc1ccccc1CNC(=O)C[C@H]1C[C@H]2c3cc(NC(=O)C4CCOCC4)ccc3O[C@H]2[C@H](CO)O1,inactive
12,COc1ccc(S(=O)(=O)Nc2cccc3c2O[C@H](CN(C)Cc2ccc(Cl)c(Cl)c2)[C@H](C)CN([C@@H](C)CO)C3=O)cc1,active
13,C[C@@H]1CN([C@H](C)CO)S(=O)(=O)c2ccc(C#Cc3ccncc3)cc2O[C@@H]1CN(C)C(=O)c1ccncc1,active
14,COc1ccc(S(=O)(=O)Nc2ccc3c(c2)C(=O)N([C@H](C)CO)C[C@@H](C)[C@H](CN(C)Cc2ccc(C(F)(F)F)cc2)OCCCC[C@H](C)O3)cc1,inactive
15,O=C(C[C@H]1C[C@@H]2c3cc(NC(=O)Nc4ccc(C(F)(F)F)cc4)ccc3O[C@@H]2[C@H](CO)O1)NCc1cc(F)ccc1F,inactive
16,COCCOC(=O)N1C(=O)[C@@]2(c3ccccc31)[C@H](C(=O)Nc1nc3ccccc3s1)[C@H]1C(=O)O[C@H](c3ccccc3)[C@H](c3ccccc3)N1[C@@H]2c1ccc(OCCO)cc1,inactive
17,C[C@H](CO)N1C[C@H](C)[C@@H](CN(C)C(=O)NC2CCCCC2)OCCCC[C@H](C)Oc2ccc(NC(=O)Nc3ccc(C(F)(F)F)cc3)cc2C1=O,inactive
18,COc1ccc(NC(=O)N(C)C[C@@H]2Oc3ccc(NC(=O)Nc4cccc5ccccc45)cc3CC(=O)N([C@H](C)CO)C[C@H]2C)cc1,inactive
19,CN(C)C(=O)C[C@@H]1CC[C@@H]2[C@H](COC[C@@H](O)CN2S(=O)(=O)c2ccccc2)O1,inactive
20,C[C@@H]1CN([C@H](C)CO)C(=O)c2cc(NC(=O)Cc3cn(C)c4ccccc34)ccc2O[C@H]1CN(C)C(=O)Nc1cccc2ccccc12,inactive
21,C=C1[C@@H]2[C@H]3OC(=O)[C@@H](C)[C@@H]3[C@@H](O[C@@H]3O[C@H](CO)[C@@H](O)[C@H](O)[C@H]3O)CC(=C)[C@@H]2C[C@@H]1O,inactive
22,C[C@H](CO)N1C[C@H](C)[C@@H](CN(C)S(=O)(=O)c2ccc3ccccc3c2)OCc2cnnn2CCCC1=O,inactive
23,COc1cc(OC)nc([C@@H](NC(=O)C2CCN(CCN3C(=O)c4ccccc4C3=O)CC2)c2ccc(F)cc2)n1,inactive
24,C[C@@H]1CN([C@@H](C)CO)C(=O)CCCn2cc(nn2)CO[C@H]1CN(C)S(=O)(=O)c1ccc2c(c1)OCCCO2,inactive
